Source: the supplement of paper PMC6411743
± gives the standard deviation of the averaged measurements. Of roughly 6,200 targets only a part is listed; those with the largest changes were picked by preference.

Experiments:
Experiment in all cases: NP40-soluble protein abundance relative to vehicle (solubility fold change) (ratio); higher = more soluble protein in presence of AMP-PNP
[1] = biological target: T1, A0A0A0MSG2|J3KNW4|Q14192 (UniProt Q14192)
T1 sequence (whole entry): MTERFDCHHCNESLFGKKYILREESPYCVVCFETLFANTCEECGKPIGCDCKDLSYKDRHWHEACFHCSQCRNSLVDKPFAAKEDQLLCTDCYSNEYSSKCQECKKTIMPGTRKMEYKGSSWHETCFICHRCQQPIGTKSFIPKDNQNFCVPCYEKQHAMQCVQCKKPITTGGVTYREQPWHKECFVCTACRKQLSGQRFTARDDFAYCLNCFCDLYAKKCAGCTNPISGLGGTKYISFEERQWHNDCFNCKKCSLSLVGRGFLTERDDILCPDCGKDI
Procedure, shortened: (§1)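 Across three independent experiments, values are fold changes against the detergent-processed vehicle for each replicate, based on vsn-normalised intensities. The samples were Jurkat crude lysate treated with eight concentrations (0.1 to 10 mM) for 10 min at room temperature and then 3 min at 37 °C. Lysate was solubilised with 0.8% NP40 and benzonase, ultracentrifuged, and the supernatant analysed by TMT-labelled LC-MS/MS.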

[2] = biological target: T2, A0A0U1RRH6|O94880 (UniProt O94880)
T2 sequence (whole entry): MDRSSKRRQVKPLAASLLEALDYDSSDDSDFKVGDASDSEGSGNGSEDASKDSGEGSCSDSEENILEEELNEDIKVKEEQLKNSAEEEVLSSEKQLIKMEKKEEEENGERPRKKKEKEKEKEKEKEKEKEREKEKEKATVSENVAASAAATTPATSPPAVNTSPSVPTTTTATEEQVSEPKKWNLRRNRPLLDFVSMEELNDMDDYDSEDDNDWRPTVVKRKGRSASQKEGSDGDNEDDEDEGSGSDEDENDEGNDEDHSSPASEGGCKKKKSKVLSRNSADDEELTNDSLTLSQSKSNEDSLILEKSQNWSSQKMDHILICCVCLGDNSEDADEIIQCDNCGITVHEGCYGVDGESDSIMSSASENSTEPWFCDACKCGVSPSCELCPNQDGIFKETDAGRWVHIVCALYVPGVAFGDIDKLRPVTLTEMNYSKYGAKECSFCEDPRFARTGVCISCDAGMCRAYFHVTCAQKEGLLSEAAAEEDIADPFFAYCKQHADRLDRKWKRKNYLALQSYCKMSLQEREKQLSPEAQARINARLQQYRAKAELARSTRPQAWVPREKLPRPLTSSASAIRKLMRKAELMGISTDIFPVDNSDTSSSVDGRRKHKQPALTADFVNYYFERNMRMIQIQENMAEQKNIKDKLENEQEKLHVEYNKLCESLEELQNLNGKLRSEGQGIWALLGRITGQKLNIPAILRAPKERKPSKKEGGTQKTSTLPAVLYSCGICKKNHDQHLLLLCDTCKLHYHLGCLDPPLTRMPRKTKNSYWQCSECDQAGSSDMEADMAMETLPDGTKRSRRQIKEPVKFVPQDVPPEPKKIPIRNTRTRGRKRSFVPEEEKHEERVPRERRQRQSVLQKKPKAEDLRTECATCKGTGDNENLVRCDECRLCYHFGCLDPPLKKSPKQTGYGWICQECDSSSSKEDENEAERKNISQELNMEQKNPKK
Procedure, shortened: as §1

[3] = biological target: T3, ACOX3 (UniProt O15254)
T3 sequence (whole entry): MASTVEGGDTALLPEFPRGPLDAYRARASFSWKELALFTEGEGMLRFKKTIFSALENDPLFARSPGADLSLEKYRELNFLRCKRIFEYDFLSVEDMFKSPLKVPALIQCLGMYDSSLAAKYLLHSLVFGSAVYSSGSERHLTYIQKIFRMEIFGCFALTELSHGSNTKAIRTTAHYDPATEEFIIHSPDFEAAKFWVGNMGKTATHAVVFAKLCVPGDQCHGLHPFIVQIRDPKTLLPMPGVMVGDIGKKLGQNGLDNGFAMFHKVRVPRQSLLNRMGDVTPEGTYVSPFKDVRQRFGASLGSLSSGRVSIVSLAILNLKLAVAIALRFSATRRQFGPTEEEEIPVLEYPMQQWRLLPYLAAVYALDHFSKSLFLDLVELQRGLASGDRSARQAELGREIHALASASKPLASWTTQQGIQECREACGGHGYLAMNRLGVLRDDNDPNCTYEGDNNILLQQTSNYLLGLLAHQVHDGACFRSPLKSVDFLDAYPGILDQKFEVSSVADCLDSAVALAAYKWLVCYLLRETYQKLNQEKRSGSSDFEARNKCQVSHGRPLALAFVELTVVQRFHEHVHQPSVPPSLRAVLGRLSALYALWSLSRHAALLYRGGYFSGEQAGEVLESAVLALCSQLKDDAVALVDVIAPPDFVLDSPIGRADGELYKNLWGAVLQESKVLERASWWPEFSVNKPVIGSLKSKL
Procedure, shortened: as §1

[4] = biological target: T4, C9JI46|Q8N3X6|Q8N3X6-3 (UniProt Q8N3X6)
T4 sequence (whole entry): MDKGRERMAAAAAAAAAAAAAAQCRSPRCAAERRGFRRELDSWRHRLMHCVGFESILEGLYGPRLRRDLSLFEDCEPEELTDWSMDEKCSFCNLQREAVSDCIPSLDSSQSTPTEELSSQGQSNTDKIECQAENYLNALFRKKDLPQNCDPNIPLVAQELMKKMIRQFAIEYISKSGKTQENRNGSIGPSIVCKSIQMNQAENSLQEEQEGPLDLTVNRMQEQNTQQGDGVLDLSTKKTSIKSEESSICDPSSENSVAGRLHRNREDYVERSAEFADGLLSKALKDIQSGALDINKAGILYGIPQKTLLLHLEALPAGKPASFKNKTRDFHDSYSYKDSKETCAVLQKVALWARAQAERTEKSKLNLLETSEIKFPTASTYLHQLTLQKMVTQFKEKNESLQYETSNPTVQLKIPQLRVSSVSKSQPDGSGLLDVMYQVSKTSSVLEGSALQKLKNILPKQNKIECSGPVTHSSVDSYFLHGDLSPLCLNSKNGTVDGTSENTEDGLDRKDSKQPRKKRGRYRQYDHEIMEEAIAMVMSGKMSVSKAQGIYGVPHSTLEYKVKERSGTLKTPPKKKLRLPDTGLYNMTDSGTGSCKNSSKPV
Procedure, shortened: as §1

For `Nc1ncnc2c1ncn2[C@@H]1O[C@H](COP(=O)(O)OP(=O)(O)NP(=O)(O)O)[C@@H](O)[C@H]1O` [adenylyl imidodiphosphate], the NP40-soluble protein abundance ([1]; concentration: 1mM) was 0.991 ± 0.05, the NP40-soluble protein abundance ([1]; concentration: 2mM) was 0.988 ± 0.09 and the NP40-soluble protein abundance ([1]; concentration: 4mM) was 1.02 ± 0.048. For the same compound, the NP40-soluble protein abundance ([1]; concentration: 6mM) was 0.966 ± 0.036, the NP40-soluble protein abundance ([1]; concentration: 8mM) was 0.979 ± 0.083 and the NP40-soluble protein abundance ([1]; concentration: 10mM) was 0.947 ± 0.035. It also gave an NP40-soluble protein abundance ([2]; concentration: 1mM) of 1.02 ± 0.036, an NP40-soluble protein abundance ([2]; concentration: 2mM) of 1.07 ± 0.03 and an NP40-soluble protein abundance ([2]; concentration: 4mM) of 1.14 ± 0.025. For the same compound, the NP40-soluble protein abundance ([2]; concentration: 6mM) was 1.21 ± 0.017, the NP40-soluble protein abundance ([2]; concentration: 8mM) was 1.27 ± 0.035 and the NP40-soluble protein abundance ([2]; concentration: 10mM) was 1.36 ± 0.092. For the same compound, the NP40-soluble protein abundance ([3]; concentration: 1mM) was 0.977 ± 0.053, the NP40-soluble protein abundance ([3]; concentration: 2mM) was 0.928 ± 0.076 and the NP40-soluble protein abundance ([3]; concentration: 4mM) was 0.967 ± 0.031. For the same compound, the NP40-soluble protein abundance ([3]; concentration: 6mM) was 0.957 ± 0.057, the NP40-soluble protein abundance ([3]; concentration: 8mM) was 0.972 ± 0.07 and the NP40-soluble protein abundance ([3]; concentration: 10mM) was 0.918 ± 0.089. The NP40-soluble protein abundance ([4]; concentration: 1mM) was 0.985 ± 0.021, the NP40-soluble protein abundance ([4]; concentration: 2mM) was 1.024 ± 0.0091 and the NP40-soluble protein abundance ([4]; concentration: 4mM) was 1.01 ± 0.058. It also gave an NP40-soluble protein abundance ([4]; concentration: 6mM) of 0.992 ± 0.017, an NP40-soluble protein abundance ([4]; concentration: 8mM) of 0.952 ± 0.014 and an NP40-soluble protein abundance ([4]; concentration: 10mM) of 1 ± 0.039.
